# Test results as given in ChEMBL document CHEMBL1961873, “Compounds: GSK PKIS; Assays: Nanosyn kinase panel” (2012).
# Assays:
# [1] = molecular target: Sphingosine kinase 1 (Homo sapiens) (UniProt Q9NYA1); details: at 1 µM;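 note: mean SPHK1 inhibition value reported from the GSK PKIS kinase panel screen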
# [2] = molecular target: T1, Sphingosine kinase 2 (Homo sapiens) (UniProt Q9NRA0); details: at 0.1 µM
# T1 sequence (whole entry): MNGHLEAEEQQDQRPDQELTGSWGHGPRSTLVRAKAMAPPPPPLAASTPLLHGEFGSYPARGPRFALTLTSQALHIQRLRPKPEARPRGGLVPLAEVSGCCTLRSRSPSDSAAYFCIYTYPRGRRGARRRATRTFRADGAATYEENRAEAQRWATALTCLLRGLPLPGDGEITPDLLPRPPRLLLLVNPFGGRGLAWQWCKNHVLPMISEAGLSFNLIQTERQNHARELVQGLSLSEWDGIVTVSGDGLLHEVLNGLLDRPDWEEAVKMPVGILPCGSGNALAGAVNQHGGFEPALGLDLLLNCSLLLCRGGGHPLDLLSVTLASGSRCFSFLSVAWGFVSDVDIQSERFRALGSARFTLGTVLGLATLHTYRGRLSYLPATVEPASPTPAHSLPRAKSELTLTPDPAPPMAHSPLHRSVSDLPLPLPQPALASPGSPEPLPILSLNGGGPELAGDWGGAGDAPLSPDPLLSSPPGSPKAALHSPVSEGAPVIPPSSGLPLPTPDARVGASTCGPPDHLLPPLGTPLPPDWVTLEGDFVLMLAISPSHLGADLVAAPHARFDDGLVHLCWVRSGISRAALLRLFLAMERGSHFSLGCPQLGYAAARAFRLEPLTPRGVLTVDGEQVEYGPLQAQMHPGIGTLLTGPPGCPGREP
# [3] = molecular target: T1, Sphingosine kinase 2 (Homo sapiens); details: at 1 µM
# [4] = molecular target: Casein kinase II subunit alpha (Homo sapiens) (UniProt P68400); details: at 0.1 µM
# [5] = molecular target: Casein kinase II subunit alpha (Homo sapiens) (UniProt P68400); details: at 1 µM
# [6] = molecular target: T2, Inhibitor of nuclear factor kappa-B kinase subunit alpha (Homo sapiens) (UniProt O15111); details: at 0.1 µM
# T2 sequence (whole entry): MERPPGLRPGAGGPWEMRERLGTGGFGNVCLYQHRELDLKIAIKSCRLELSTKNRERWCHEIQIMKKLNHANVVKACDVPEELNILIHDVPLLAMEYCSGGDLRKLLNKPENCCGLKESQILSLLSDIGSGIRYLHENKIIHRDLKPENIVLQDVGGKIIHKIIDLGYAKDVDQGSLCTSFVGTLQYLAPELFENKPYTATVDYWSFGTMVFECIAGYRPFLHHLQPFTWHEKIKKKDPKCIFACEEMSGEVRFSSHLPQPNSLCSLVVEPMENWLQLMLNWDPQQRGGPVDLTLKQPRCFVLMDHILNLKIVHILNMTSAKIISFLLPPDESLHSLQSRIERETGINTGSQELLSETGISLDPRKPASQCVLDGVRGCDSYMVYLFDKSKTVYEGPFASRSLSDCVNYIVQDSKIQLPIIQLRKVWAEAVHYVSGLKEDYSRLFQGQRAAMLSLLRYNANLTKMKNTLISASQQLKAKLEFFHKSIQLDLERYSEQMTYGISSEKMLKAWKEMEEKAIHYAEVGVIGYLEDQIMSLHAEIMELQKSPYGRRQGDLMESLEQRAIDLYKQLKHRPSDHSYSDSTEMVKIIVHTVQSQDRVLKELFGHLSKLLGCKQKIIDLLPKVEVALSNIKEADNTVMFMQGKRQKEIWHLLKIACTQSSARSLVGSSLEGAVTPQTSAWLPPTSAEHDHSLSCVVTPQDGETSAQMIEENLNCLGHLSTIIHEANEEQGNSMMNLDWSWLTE
# [7] = molecular target: T2, Inhibitor of nuclear factor kappa-B kinase subunit alpha (Homo sapiens); details: at 1 µM
# [8] = molecular target: T3, Inhibitor of nuclear factor kappa-B kinase subunit beta (Homo sapiens) (UniProt O14920); details: at 0.1 µM
# T3 sequence (whole entry): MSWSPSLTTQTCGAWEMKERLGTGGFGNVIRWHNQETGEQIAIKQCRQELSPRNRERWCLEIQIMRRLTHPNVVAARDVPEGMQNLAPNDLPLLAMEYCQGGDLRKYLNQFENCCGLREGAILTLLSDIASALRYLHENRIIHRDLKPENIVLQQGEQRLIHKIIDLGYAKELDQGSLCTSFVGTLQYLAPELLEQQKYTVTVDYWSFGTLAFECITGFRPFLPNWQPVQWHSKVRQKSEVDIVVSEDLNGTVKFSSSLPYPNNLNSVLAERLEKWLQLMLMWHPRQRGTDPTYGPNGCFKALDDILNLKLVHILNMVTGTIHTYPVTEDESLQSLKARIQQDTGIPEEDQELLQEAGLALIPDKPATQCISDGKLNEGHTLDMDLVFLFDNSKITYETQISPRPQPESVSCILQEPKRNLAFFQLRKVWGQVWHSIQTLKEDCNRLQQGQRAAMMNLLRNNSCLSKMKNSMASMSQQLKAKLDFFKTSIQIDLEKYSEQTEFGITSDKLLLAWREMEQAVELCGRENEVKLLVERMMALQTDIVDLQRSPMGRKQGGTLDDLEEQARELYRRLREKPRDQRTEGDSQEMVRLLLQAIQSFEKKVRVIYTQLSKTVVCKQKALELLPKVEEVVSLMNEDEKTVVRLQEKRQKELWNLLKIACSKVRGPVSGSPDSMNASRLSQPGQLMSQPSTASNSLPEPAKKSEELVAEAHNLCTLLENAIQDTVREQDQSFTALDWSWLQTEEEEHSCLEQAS
# [9] = molecular target: T3, Inhibitor of nuclear factor kappa-B kinase subunit beta (Homo sapiens); details: at 1 µM
# [10] = molecular target: T4, Inhibitor of nuclear factor kappa-B kinase subunit epsilon (Homo sapiens) (UniProt Q14164); details: at 0.1 µM
# T4 sequence (whole entry): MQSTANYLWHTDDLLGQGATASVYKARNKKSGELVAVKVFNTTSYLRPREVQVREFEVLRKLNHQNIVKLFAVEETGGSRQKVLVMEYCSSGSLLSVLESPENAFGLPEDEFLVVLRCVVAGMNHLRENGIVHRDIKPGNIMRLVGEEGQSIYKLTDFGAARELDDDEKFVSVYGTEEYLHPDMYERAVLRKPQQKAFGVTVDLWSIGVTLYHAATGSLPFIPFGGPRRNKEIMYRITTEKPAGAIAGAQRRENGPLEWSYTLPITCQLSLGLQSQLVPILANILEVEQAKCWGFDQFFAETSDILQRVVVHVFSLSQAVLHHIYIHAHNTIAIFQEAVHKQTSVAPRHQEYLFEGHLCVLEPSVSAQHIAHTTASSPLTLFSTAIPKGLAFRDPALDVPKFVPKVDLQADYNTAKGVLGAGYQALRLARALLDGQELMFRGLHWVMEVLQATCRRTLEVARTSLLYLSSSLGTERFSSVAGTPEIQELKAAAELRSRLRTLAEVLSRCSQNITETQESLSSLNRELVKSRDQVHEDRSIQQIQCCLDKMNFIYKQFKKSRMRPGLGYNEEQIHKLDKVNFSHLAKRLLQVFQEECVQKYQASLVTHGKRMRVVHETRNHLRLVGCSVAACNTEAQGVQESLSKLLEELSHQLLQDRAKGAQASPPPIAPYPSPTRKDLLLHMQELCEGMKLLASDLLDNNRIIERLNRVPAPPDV
# [11] = molecular target: T4, Inhibitor of nuclear factor kappa-B kinase subunit epsilon (Homo sapiens); details: at 1 µM
# [12] = molecular target: T5, Serine/threonine-protein kinase Nek1 (Homo sapiens) (UniProt Q96PY6); details: at 0.1 µM
# T5 sequence (whole entry): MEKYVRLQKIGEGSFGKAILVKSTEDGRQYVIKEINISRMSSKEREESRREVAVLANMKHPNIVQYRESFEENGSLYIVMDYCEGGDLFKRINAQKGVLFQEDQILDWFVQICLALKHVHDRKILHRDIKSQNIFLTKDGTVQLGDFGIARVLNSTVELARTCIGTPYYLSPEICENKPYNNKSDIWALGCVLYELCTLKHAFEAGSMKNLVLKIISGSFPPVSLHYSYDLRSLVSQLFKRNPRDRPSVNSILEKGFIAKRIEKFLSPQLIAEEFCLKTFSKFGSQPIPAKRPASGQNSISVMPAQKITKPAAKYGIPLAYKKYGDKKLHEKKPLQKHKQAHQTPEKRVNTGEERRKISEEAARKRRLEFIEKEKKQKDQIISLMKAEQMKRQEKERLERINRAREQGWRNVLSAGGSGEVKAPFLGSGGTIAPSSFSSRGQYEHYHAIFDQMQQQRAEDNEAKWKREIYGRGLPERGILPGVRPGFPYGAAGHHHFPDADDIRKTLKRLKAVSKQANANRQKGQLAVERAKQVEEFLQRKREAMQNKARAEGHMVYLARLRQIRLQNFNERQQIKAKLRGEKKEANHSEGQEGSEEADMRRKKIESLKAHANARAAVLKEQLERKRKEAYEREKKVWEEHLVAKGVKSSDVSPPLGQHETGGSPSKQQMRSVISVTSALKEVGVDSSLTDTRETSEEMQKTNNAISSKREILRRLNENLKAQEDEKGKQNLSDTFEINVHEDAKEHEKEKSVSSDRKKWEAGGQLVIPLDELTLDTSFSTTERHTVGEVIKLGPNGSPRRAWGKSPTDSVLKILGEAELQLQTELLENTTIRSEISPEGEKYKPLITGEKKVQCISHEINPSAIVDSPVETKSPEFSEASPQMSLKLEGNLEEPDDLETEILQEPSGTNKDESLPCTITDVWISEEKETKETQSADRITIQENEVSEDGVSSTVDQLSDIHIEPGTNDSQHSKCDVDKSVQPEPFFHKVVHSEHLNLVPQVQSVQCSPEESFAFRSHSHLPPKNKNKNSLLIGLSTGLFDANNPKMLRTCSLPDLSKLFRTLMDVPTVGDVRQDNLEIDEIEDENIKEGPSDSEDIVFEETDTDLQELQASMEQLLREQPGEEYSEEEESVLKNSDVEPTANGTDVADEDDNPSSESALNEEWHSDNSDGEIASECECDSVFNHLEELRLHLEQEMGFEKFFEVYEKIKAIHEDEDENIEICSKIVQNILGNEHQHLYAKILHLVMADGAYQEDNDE
# [13] = molecular target: T5, Serine/threonine-protein kinase Nek1 (Homo sapiens); details: at 1 µM
# [14] = molecular target: T6, Serine/threonine-protein kinase Nek2 (Homo sapiens) (UniProt P51955); details: at 0.1 µM
# T6 sequence (whole entry): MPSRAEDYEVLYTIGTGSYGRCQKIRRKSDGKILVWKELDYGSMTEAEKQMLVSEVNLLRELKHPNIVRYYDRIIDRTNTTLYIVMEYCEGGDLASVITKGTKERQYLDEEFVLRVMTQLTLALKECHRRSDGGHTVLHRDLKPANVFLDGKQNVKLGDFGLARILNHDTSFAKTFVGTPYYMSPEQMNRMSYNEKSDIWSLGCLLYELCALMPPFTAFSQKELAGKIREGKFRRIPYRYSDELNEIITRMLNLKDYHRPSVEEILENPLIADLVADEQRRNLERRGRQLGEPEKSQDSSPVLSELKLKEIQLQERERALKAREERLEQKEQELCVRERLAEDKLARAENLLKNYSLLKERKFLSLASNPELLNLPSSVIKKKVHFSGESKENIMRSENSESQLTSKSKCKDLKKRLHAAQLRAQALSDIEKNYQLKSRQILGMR
# [15] = molecular target: T6, Serine/threonine-protein kinase Nek2 (Homo sapiens); details: at 1 µM
# [16] = molecular target: Serine/threonine-protein kinase Nek6 (Homo sapiens) (UniProt Q9HC98); details: at 0.1 µM
# [17] = molecular target: Serine/threonine-protein kinase Nek6 (Homo sapiens) (UniProt Q9HC98); details: at 1 µM
# [18] = molecular target: Serine/threonine-protein kinase Nek7 (Homo sapiens) (UniProt Q8TDX7); details: at 0.1 µM
# [19] = molecular target: Serine/threonine-protein kinase Nek7 (Homo sapiens) (UniProt Q8TDX7); details: at 1 µM
# [20] = molecular target: T7, Serine/threonine-protein kinase Nek9 (Homo sapiens) (UniProt Q8TD19); details: at 0.1 µM;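 note: reported value is the mean percent inhibition of NEK9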
# T7 sequence (whole entry): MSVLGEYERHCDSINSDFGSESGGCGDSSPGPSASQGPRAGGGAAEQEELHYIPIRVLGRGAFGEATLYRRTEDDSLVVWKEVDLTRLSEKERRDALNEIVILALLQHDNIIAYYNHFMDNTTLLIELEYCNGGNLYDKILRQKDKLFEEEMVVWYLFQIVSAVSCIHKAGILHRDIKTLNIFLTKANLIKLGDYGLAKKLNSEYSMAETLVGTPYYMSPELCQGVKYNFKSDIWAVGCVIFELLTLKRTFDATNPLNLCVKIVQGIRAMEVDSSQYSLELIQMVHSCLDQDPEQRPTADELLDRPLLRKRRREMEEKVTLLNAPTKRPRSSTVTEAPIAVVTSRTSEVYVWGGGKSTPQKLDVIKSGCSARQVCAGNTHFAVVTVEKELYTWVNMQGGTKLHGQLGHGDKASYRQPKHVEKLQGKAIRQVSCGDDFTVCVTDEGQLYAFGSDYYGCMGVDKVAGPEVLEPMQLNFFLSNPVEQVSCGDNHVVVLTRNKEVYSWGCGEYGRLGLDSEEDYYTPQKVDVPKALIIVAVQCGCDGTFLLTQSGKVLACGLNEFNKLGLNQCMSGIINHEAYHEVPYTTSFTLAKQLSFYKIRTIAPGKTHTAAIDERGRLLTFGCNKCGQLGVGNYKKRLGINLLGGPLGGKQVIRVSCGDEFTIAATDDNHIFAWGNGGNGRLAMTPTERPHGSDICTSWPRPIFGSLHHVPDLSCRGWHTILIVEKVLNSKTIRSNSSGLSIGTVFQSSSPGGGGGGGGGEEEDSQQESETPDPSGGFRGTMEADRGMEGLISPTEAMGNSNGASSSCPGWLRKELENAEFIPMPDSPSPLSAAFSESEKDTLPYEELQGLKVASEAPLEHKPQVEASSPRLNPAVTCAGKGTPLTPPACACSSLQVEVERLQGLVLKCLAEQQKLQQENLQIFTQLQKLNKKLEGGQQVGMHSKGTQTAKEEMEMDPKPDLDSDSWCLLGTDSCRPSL
# Sequence of Casein kinase II subunit alpha (Homo sapiens) (P68400 whole entry, looked up): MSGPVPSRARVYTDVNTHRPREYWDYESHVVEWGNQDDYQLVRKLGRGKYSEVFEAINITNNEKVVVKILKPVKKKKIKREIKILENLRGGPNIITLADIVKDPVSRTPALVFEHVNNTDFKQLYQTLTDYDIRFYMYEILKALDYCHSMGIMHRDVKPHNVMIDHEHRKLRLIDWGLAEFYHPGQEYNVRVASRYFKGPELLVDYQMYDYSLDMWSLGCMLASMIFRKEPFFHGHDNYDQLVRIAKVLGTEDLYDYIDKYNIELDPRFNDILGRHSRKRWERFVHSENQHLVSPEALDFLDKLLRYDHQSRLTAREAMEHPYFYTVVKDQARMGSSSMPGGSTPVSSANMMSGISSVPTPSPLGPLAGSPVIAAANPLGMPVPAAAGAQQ
# Sequence of Serine/threonine-protein kinase Nek7 (Homo sapiens) (Q8TDX7 whole entry, looked up): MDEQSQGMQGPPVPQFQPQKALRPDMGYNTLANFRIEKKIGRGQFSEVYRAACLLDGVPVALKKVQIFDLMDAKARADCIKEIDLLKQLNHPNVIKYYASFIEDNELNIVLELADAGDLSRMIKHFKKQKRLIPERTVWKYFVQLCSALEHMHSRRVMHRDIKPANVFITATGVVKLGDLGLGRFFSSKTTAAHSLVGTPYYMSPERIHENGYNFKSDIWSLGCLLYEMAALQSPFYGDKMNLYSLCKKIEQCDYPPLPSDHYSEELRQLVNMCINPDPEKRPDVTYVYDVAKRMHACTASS
# Sequence of Serine/threonine-protein kinase Nek6 (Homo sapiens) (Q9HC98 whole entry): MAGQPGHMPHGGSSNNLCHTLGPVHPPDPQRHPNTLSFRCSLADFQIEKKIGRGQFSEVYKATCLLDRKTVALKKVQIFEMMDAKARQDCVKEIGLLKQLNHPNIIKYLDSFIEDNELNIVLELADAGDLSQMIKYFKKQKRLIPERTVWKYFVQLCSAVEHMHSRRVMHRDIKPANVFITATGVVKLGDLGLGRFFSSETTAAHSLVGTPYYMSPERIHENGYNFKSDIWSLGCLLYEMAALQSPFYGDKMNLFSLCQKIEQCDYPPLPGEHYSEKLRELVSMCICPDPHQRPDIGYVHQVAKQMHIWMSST
# Sequence of Sphingosine kinase 1 (Homo sapiens) (Q9NYA1 whole entry): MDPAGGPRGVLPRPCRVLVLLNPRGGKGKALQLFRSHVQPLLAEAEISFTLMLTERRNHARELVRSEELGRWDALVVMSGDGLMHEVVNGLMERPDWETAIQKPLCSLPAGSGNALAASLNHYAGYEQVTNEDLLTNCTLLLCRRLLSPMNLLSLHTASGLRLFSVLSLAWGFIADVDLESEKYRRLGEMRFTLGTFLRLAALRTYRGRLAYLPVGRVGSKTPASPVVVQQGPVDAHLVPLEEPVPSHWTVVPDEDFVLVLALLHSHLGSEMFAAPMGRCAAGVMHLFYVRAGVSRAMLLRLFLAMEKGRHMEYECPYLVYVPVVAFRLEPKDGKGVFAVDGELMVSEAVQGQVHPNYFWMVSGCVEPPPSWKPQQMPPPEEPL
smiles,measurement,setting,value
COC(=O)Nc1nc2cc(Oc3ccc(NC(=O)Nc4cccc(Br)c4)cc3)ccc2[nH]1,inhibition,[1],-3.97%
same,inhibition,[2],0.52%
same,inhibition,[3],1.73%
same,inhibition,[4],2.56%
same,inhibition,[5],2.62%
same,inhibition,[6],7.56%
same,inhibition,[7],7.22%
same,inhibition,[8],5.61%
same,inhibition,[9],7.62%
same,inhibition,[10],4.82%
same,inhibition,[11],5.38%
same,inhibition,[12],2.6%
same,inhibition,[13],2.19%
same,inhibition,[14],3.46%
same,inhibition,[15],2.81%
same,inhibition,[16],3.89%
same,inhibition,[17],3.38%
same,inhibition,[18],3.11%
same,inhibition,[19],2.69%
same,inhibition,[20],7.82%
